According to PubChem BioAssay (NCATS):
Where “and” joins values, the source holds several entries; their conditions need not be identical. Equal values may be shown once. Records with an inconclusive call do not appear. Calls of active or inactive are those of the source. Calls come from the whole dose curve; as a rule, active = well fitted curve in the direction sought with a large enough effect; inconclusive = small, poorly fitted or top-dose-only effect, or another doubt; inactive = no such curve, though single readings can be large; an effect the other way counts as inactive or inconclusive.

Key:
[1] = qHTS of pediatric cancer cell lines to identify multiple opportunities for drug repurposing: Primary screen for LAN-5 cells (AID 1347100); note: potency is the fitted concentration of half-maximal effect
Outline: (§1)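 Viability after 48 h compound treatment at 37C, 500-1,000 cells/well, read as ATP luminescence with CellTiter-Glo. Primary screens used 11-point (MIPE, 0.78 nM-46 µM) or 8-point (NPC, 0.59 nM-46 µM) final concentrations; follow-up screens used 11-point dilutions.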

[2] = qHTS of pediatric cancer cell lines to identify multiple opportunities for drug repurposing: Primary screen for Rh18 cells (AID 1347102); note: nearly all actives have a fitted effect of over 65% in size
Outline: as §1

[3] = qHTS of pediatric cancer cell lines to identify multiple opportunities for drug repurposing: Primary screen for OHS-50 cells (AID 1347103); note: nearly all actives have a fitted effect of over 40% in size; note: potency is the fitted concentration of half-maximal effect
Outline: (§2)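 Cells (500-1,000/well) rested 5 h, then received compounds for 48 h; metabolically active cells were measured by CellTiter-Glo luminescence. Final concentrations spanned up to 46 µM (MIPE, 11-point) or 0.59 nM-46 µM (NPC, 8-point) in primary screens, 11-point in follow-ups.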

[4] = qHTS of pediatric cancer cell lines to identify multiple opportunities for drug repurposing: Primary screen for RD cells (AID 1347104); note: nearly all actives have a fitted effect of over 55% in size; note: potency is the fitted concentration of half-maximal effect
Outline: (§3)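 Plated cells (500-1,000 per well, growth media) were allowed to settle for 5 hours, treated with compound dilutions for 48 hours, then lysed with CellTiter-Glo for 15 min at room temperature before luminescence reading.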

[5] = qHTS of pediatric cancer cell lines to identify multiple opportunities for drug repurposing: Primary screen for MG 63 (6-TG R) cells (AID 1347105); note: nearly all actives have a fitted effect of over 50% in size; note: potency is the fitted concentration of half-maximal effect
Outline: as §3

[6] = qHTS of pediatric cancer cell lines to identify multiple opportunities for drug repurposing: Primary screen for control Hh wild type fibroblast cells (AID 1347106);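 note: series mostly up to about 46 µM; a drop in luminescence marks cytotoxicity and a rise apparent proliferation; nearly all actives have a fitted effect of over 55% in size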
Outline: as §1

[7] = qHTS of pediatric cancer cell lines to identify multiple opportunities for drug repurposing: Primary screen for Rh30 cells (AID 1347107); note: series mostly up to about 46 µM; nearly all actives have a fitted effect of over 75% in size
Outline: as §1

[8] = qHTS of pediatric cancer cell lines to identify multiple opportunities for drug repurposing: Primary screen for Rh41 cells (AID 1347108);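 note: series mostly up to about 46 µM; luminescence drop marks cytotoxic hits; nearly all actives have a fitted effect of over 70% in size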
Outline: as §3

[9] = qHTS of pediatric cancer cell lines to identify multiple opportunities for drug repurposing: Confirmatory screen for NB1643 cells (AID 1347109); note: nearly all actives have a fitted effect of over 45% in size; note: potency is the fitted concentration of half-maximal effect
Outline: as §1

[10] = qHTS of pediatric cancer cell lines to identify multiple opportunities for drug repurposing: Confirmatory screen for A673 cells (AID 1347110);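 note: cells exposed to compound for 48 h before the viability read; nearly all actives have a fitted effect of over 65% in size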; note: potency is the fitted concentration of half-maximal effect
Outline: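 Forty-eight-hour viability assay. Follow-up compounds ran at 11-point dilutions; positive control bortezomib at 2.3 uM final, neutral control DMSO.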

[11] = qHTS of pediatric cancer cell lines to identify multiple opportunities for drug repurposing: Confirmatory screen for LAN-5 cells (AID 1347113); note: nearly all actives have a fitted effect of over 65% in size; note: potency is the fitted concentration of half-maximal effect
Outline: as §1

[12] = qHTS of pediatric cancer cell lines to identify multiple opportunities for drug repurposing: Confirmatory screen for NB-EBc1 cells (AID 1347115);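 note: cells exposed to compound for 48 h before the viability read; nearly all actives have a fitted effect of over 45% in size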; note: potency is the fitted concentration of half-maximal effect
Outline: as §1

[13] = qHTS of pediatric cancer cell lines to identify multiple opportunities for drug repurposing: Confirmatory screen for SJ-GBM2 cells (AID 1347116); note: nearly all actives have a fitted effect of over 60% in size
Outline: (§4)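 Viability measured as metabolically active cells via CellTiter-Glo luminescence following 48 hours of compound exposure, 11-point dilutions in confirmatory testing. 500-1,000 cells/well plated 5 hours before dosing; controls were DMSO and 2.3 µM bortezomib.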

[14] = qHTS of pediatric cancer cell lines to identify multiple opportunities for drug repurposing: Confirmatory screen for BT-37 cells (AID 1347117); note: nearly all actives have a fitted effect of over 55% in size; note: potency is the fitted concentration of half-maximal effect
Outline: as §1

[15] = qHTS of pediatric cancer cell lines to identify multiple opportunities for drug repurposing: Confirmatory screen for control Hh wild type fibroblast cells (AID 1347121); note: nearly all actives have a fitted effect of over 70% in size
Outline: as §1

[16] = qHTS of pediatric cancer cell lines to identify multiple opportunities for drug repurposing: Confirmatory screen for DAOY cells (AID 1347114); note: nearly all actives have a fitted effect of over 65% in size; note: potency is the fitted concentration of half-maximal effect
Outline: as §4

[17] = qHTS of pediatric cancer cell lines to identify multiple opportunities for drug repurposing: Confirmatory screen for TC32 cells (AID 1347118); note: potency is the fitted concentration of half-maximal effect
Outline: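 qHTS, TC32, 48 h drug treatment, CellTiter-Glo luminescence as a proxy for metabolically active cells; primary top concentration 46 µM (MIPE 11-pt, NPC 8-pt); confirmatory 11-pt.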

[18] = qHTS of pediatric cancer cell lines to identify multiple opportunities for drug repurposing: Confirmatory screen for BT-12 cells (AID 1347112); note: nearly all actives have a fitted effect of over 55% in size; note: potency is the fitted concentration of half-maximal effect
Outline: as §1

[19] = qHTS of pediatric cancer cell lines to identify multiple opportunities for drug repurposing: Primary screen for BT-12 cells (AID 1347101); note: potency is the fitted concentration of half-maximal effect; nearly all actives have a fitted effect of over 25% in size
Outline: as §2

[20] = qHTS of pediatric cancer cell lines to identify multiple opportunities for drug repurposing: Confirmatory screen for MG 63 (6-TG R) cells (AID 1347119)
Outline: as §1

Measured: Potency

Cc1cccc(N(C)C(=S)Oc2ccc3ccccc3c2)c1
active: [3] 24.6 µM | [12] 18500 nM
not listed: [16] | [17] | [18] | [19] | [20]
inactive: all other assays above

Cc1cccc(Nc2ccncc2S(=O)(=O)NC(=O)NC(C)C)c1
inactive: [1] | [2] | [3] | [4] | [5] | [6] | [7]

CC1(C)[C@H](C(=O)O)N2C(=O)C[C@H]2S1(=O)=O
inactive: [1] | [2] | [3] | [4] | [5] | [6] | [7]

O=S(=O)(c1cccc2cnccc12)N1CCCNCC1
inactive: [1] | [2] | [3] | [4] | [5] | [6] | [7]

O=C(NCC1CN(c2ccc(N3CCOCC3=O)cc2)C(=O)O1)c1ccc(Cl)s1 (stereo unspecified)
active: [17] 2610 nM
not listed: [8] | [9] | [10] | [11] | [14] | [18] | [19] | [20]
inactive: all other assays above

Nc1ccc(S(=O)(=O)Nc2ccccn2)cc1
inactive: [1] | [2] | [3] | [4] | [5] | [6] | [7] | [8]

CCCc1cc(C(N)=S)ccn1
inactive: [1] | [2] | [3] | [4] | [5] | [6] | [7]

COCCCOc1cc(C[C@@H](C[C@H](N)[C@@H](O)C[C@H](C(=O)NCC(C)(C)C(N)=O)C(C)C)C(C)C)ccc1OC
inactive: [1] | [2] | [3] | [4] | [5] | [6] | [7]

COc1cccc(N(C)C(=S)Oc2ccc3c(c2)CCCC3)n1
active: [3] 24.3 µM
inactive: [1] | [2] | [4] | [5] | [6] | [7] | [8]

Cc1nnc(C(=O)NC(C)(C)c2nc(C(=O)NCc3ccc(F)cc3)c(O)c(=O)n2C)o1
inactive: [1] | [2] | [3] | [4] | [5] | [6] | [7] | [8]

CS(=O)(=O)c1ccc([C@@H](O)[C@@H](CO)NC(=O)C(Cl)Cl)cc1
not listed: [9] | [19] | [20]
inactive: all other assays above

CNC1CCCN(c2c(F)cc3c(=O)c(C(=O)O)cn(C4CC4)c3c2OC)C1 (stereo unspecified)
inactive: [1] | [2] | [3] | [4] | [5] | [6] | [7]

O=C(O)c1cccnc1
inactive: [1] | [2] | [3] | [4] | [5] | [6] | [7] | [8]

COC(=O)Nc1nc2ccc(S(=O)c3ccccc3)cc2[nH]1 (stereo unspecified)
inactive: [6] | [7] | [15]
active: [1] 944 nM and 11.8 µM | [19] 2460 nM | [3] 1.1 µM and 24.3 µM | [5] 668 nM and 14.8 µM | [9] 1850 nM | [10] 1170 nM | [16] 928 nM | [14] 2080 nM | [17] 1040 nM | [20] 1310 nM

COc1cc(NCc2ccc3nc(N)nc(N)c3c2C)cc(OC)c1OC
inactive: [2] | [5] | [6] | [16] | [15]
active: [1] 16.6 µM | [3] 19.3 µM | [4] 4.18 µM and 119 nM | [9] 9270 nM | [10] 3290 nM | [18] 3290 nM | [11] 18500 nM | [14] 2610 nM | [17] 585 nM | [20] 20800 nM

NC(=O)c1cccnc1
active: [10] 13100 nM | [12] 10400 nM | [17] 16500 nM
not listed: [9] | [13] | [14] | [18] | [19] | [20]
inactive: all other assays above

CNS(=O)(=O)Cc1ccc2[nH]cc(CCN(C)C)c2c1
inactive: [1] | [2] | [3] | [4] | [5] | [6] | [7] | [8]

COc1ccccc1OCC(O)COC(N)=O (stereo unspecified)
inactive: [1] | [2] | [3] | [4] | [5] | [6] | [7] | [8]

CN1CCN(c2c(F)cc3c(=O)c(C(=O)O)cn(CCF)c3c2F)CC1
inactive: [1] | [2] | [3] | [4] | [5] | [6] | [7] | [8]

COc1ncnc(NS(=O)(=O)c2ccc(N)cc2)c1OC
inactive: [1] | [2] | [3] | [4] | [5] | [6] | [7] | [8]

COC(=O)Nc1nc2ccc(C(=O)c3ccccc3)cc2[nH]1
inactive: [2] | [7] | [15]
active: [1] 0.469 µM | [3] 138 nM and 1.53 µM | [4] 1.66 µM | [5] 84.1 nM and 935 nM | [10] 1040 nM | [18] 4140 nM | [16] 928 nM | [17] 369 nM

COC(c1ccccc1)(c1ccccc1)[C@H](Oc1nc(C)cc(C)n1)C(=O)O
inactive: [1] | [2] | [3] | [4] | [5] | [6] | [7] | [8]
